Measured values reported in the supplement of paper PMC11732987, “Enantioselective OTUD7B fragment discovery through chemoproteomics screening and high-throughput optimisation” (Communications Chemistry, 2025).

What was measured:
Assay in all cases: log2 ratio of Biotin-Ahx-Ub-VS probe labelling (fragment/DMSO); higher = less target engagement (more negative = stronger competition), active = hit call of the paper (q ≤ 0.05, log2 ratio ≤ -1)
Details in all cases: compound concentration: 200 uM; treatment time: 3 h
[1] = molecular target: USP9X (UniProt Q93008)
Outline: (§1)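 HEK293T lysate (495 µg per sample, in Tris/CHAPS/IGEPAL buffer with protease inhibitors) was exposed in triplicate for 3 h to fragment at 200 µM or to vehicle, then to Biotin-Ahx-Ub-VS at 0.5 µM final for 1 h. Labelled DUBs were enriched on NeutrAvidin, digested with LysC and trypsin, and analysed by diaPASEF LC-MS/MS. Spectronaut label-free quantities were normalised to the global median, and values are average log2 ratios of fragment over vehicle from an unpaired t-test. Only proteins with ≥2 unique peptides were used.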

[2] = molecular target: UniProt O00487
Outline: as §1

[3] = molecular target: UniProt O00507
Outline: as §1

[4] = molecular target: UniProt P51784
Outline: as §1

[5] = molecular target: T1, UniProt Q5T2D3
T1 sequence (whole entry): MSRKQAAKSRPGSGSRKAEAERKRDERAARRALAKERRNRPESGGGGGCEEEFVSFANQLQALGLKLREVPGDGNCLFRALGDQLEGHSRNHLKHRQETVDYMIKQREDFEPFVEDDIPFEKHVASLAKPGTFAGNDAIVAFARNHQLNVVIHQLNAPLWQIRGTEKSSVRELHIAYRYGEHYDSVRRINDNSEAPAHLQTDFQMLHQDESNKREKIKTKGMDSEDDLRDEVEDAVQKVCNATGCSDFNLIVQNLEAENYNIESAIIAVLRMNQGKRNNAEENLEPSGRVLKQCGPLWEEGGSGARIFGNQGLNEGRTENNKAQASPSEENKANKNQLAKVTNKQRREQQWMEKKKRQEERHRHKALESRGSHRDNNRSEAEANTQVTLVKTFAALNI
Outline: as §1

[6] = molecular target: T2, UniProt Q8TE49
T2 sequence (whole entry): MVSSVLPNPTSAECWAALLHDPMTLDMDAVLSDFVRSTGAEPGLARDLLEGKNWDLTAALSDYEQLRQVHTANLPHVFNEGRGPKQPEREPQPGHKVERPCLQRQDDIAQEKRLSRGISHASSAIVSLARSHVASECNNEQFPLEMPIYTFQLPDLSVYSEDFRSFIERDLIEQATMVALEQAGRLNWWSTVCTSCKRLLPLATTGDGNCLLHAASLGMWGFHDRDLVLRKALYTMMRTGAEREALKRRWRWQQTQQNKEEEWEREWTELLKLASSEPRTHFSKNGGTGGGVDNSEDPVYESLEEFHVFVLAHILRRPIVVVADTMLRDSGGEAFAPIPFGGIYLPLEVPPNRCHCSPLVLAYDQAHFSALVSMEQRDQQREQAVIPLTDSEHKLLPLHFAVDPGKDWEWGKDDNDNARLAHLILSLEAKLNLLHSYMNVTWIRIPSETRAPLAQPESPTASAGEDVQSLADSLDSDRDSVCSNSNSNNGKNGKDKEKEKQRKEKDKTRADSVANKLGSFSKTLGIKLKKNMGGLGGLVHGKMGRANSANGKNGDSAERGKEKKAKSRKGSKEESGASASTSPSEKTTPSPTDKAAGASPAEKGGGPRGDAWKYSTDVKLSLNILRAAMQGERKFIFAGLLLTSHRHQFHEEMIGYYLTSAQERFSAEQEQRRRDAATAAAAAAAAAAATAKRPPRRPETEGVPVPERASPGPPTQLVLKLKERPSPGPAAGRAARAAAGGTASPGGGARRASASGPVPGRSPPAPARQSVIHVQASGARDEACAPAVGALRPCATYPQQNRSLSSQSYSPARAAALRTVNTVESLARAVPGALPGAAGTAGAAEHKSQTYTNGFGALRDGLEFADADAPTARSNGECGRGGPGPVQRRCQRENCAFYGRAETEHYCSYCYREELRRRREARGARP
Outline: as §1

[7] = molecular target: T3, UniProt Q9P2H5
T3 sequence (whole entry): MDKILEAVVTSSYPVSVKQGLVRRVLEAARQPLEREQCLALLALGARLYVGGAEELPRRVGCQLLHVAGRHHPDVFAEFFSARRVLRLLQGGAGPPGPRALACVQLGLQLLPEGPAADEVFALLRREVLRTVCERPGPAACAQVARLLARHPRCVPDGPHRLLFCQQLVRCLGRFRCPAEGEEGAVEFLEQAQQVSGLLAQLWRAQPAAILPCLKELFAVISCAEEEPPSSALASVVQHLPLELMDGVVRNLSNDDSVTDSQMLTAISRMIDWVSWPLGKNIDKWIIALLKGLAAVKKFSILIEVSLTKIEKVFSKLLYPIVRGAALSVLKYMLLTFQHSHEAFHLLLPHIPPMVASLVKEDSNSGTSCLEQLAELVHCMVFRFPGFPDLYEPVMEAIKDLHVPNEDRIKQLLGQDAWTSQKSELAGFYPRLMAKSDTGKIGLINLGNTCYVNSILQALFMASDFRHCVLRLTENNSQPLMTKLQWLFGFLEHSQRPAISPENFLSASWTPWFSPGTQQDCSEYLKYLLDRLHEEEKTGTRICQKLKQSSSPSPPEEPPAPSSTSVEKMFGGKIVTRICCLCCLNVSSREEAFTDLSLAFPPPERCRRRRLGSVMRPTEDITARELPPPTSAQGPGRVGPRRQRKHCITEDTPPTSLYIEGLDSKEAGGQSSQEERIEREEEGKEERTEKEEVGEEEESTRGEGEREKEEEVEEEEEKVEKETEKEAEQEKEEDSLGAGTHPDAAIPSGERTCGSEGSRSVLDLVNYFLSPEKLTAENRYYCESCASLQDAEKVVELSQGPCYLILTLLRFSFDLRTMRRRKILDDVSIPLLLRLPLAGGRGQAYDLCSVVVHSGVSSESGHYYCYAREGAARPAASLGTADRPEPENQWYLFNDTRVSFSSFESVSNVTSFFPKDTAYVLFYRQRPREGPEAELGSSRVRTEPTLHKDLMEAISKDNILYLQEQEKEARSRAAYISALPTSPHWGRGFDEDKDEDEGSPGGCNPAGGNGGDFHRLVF
Outline: as §1

[8] = molecular target: T4, UniProt Q9UGI0
T4 sequence (whole entry): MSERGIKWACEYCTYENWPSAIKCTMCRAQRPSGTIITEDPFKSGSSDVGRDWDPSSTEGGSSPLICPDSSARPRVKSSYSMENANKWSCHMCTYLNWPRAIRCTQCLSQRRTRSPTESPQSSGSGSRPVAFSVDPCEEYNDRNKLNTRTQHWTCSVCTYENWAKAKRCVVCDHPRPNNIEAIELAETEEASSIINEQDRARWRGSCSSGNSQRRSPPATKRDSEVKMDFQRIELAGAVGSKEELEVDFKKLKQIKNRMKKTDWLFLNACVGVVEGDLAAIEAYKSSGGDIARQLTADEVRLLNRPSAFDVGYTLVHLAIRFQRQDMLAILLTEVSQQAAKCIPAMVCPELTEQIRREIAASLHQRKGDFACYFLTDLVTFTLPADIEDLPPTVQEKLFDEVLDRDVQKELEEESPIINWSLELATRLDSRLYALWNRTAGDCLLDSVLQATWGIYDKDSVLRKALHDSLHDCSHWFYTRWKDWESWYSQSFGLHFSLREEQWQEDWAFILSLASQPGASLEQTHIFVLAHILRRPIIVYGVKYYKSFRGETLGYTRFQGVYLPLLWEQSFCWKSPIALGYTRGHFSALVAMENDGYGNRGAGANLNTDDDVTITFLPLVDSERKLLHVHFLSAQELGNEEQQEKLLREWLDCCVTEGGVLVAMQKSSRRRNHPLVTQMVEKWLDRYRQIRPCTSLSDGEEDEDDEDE
Outline: as §1

[9] = molecular target: T5, YOD1 (UniProt Q5VVQ6)
T5 sequence (whole entry): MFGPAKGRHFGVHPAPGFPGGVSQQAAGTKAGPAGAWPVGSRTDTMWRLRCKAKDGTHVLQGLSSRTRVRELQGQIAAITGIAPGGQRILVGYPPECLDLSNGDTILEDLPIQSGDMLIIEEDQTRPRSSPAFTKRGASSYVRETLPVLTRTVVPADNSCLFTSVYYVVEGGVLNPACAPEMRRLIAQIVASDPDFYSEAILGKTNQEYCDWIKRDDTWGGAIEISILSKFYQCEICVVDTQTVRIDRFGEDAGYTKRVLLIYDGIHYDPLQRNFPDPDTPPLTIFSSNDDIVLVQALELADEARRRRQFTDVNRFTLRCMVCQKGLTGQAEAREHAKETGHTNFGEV
Outline: as §1

Measured: log2 ratio of Biotin-Ahx-Ub-VS probe labelling

Sequence of UniProt P51784 (P51784 whole entry): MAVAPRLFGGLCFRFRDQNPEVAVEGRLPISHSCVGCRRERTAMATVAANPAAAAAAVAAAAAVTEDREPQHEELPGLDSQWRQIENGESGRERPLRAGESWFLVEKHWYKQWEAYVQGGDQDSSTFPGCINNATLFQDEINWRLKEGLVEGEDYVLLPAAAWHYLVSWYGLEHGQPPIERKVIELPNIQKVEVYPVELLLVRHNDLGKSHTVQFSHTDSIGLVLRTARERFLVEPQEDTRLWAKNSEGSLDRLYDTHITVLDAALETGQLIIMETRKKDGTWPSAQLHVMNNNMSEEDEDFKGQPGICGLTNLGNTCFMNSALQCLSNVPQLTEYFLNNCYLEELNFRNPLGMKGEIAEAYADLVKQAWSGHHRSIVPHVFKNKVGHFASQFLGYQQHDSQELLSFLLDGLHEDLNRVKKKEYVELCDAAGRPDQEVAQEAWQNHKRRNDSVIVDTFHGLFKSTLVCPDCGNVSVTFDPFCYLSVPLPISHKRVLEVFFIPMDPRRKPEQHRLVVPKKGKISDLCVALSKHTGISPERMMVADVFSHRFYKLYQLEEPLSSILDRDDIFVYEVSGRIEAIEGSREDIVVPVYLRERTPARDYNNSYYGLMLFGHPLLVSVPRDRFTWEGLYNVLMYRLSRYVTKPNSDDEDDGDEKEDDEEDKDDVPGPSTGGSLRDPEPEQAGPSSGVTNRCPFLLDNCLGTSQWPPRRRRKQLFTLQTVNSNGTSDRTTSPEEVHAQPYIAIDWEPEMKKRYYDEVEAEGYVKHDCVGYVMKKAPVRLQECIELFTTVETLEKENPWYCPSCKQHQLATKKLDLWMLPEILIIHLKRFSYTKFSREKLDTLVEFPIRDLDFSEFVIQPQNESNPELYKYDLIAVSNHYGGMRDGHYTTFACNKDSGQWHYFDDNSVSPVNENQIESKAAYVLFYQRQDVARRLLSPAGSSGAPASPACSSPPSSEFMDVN
Sequence of USP9X (Q93008 whole entry, the tested form may be a part): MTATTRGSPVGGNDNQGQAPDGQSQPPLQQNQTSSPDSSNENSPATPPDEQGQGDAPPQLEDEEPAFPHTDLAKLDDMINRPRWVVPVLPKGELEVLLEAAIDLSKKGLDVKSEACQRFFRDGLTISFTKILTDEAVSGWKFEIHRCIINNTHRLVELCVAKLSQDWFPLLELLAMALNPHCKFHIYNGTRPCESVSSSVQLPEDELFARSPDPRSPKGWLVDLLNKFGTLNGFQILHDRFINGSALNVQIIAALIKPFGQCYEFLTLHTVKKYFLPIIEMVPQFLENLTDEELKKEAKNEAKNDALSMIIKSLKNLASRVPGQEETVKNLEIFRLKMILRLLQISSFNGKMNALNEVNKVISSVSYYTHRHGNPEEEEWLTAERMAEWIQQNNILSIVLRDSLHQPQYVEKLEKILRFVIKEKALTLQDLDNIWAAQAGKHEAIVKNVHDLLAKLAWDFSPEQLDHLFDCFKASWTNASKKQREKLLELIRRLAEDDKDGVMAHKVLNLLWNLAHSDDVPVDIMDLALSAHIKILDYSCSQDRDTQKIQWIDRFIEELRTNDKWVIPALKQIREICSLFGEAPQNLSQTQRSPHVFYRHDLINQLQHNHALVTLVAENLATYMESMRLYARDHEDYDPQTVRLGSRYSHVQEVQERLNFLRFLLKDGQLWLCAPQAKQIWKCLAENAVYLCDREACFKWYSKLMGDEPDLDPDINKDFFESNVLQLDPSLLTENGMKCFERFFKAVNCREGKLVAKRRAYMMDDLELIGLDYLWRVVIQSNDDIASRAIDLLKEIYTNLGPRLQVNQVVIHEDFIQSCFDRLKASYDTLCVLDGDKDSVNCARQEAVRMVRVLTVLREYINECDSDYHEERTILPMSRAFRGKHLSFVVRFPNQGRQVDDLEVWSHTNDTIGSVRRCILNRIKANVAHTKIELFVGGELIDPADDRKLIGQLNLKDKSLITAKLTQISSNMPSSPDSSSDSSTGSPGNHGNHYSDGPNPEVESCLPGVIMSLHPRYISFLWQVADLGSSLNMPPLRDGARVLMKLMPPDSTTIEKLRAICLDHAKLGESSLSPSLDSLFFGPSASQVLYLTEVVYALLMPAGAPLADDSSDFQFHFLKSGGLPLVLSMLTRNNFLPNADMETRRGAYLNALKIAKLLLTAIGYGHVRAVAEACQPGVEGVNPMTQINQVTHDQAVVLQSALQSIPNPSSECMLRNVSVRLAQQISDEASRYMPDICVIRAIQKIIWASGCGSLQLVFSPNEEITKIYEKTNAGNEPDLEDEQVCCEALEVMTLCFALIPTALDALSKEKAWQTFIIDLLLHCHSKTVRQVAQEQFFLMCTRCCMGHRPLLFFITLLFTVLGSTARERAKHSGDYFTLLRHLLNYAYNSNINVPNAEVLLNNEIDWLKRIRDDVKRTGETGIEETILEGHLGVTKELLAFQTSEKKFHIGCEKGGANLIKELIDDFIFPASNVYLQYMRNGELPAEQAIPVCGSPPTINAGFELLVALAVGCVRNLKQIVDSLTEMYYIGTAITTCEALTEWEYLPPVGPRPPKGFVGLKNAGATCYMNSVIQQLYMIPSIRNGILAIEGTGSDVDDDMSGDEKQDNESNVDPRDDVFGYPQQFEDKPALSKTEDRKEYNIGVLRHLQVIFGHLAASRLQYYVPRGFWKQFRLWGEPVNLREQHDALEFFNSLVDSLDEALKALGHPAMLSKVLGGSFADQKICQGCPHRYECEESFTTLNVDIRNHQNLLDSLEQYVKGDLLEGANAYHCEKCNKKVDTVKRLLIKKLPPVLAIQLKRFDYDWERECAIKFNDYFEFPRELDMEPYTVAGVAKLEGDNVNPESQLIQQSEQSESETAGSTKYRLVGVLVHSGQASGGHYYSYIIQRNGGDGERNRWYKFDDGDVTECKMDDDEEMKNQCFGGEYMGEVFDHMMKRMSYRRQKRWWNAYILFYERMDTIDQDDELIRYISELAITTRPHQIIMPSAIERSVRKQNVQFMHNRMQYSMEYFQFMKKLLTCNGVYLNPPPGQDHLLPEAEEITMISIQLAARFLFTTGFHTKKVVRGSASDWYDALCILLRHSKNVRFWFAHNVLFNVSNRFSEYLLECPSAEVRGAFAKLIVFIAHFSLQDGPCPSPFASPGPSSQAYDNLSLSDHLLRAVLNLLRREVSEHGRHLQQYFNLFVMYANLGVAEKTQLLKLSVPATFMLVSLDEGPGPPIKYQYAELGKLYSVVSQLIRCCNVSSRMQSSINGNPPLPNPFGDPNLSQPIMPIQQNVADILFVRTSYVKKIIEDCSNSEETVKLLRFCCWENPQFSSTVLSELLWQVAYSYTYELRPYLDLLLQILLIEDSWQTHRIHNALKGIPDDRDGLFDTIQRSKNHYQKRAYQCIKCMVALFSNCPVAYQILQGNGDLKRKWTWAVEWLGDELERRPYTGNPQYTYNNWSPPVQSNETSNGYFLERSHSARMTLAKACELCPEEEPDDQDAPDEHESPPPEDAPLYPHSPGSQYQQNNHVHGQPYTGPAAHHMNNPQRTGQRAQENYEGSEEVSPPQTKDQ
Sequence of UniProt O00487 (O00487 whole entry): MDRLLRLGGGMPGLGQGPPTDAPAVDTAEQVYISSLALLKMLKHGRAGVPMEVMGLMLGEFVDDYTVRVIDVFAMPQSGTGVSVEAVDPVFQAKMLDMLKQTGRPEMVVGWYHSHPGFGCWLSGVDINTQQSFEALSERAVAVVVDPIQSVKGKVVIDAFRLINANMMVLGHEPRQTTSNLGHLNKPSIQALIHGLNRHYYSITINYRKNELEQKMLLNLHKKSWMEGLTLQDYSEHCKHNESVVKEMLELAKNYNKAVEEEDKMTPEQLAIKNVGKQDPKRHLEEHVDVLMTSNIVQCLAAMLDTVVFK

O=C(CCl)Nc1ccccc1C(F)(F)F
inactive: [1] -0.0415 | [2] -0.162 | [3] -0.463 | [4] -0.127 | [5] -0.319 | [6] -0.411 | [7] 0.0663 | [8] -0.466 | [9] -0.621
